Laboratory results as given in PubChem BioAssay (NCATS).
A number with no mark means an inactive call. Results filed as inconclusive are left out. Where a call stands in place of a potency, no number is given. Active and inactive are the calls of the source. The call rests on the fitted dose curve; in most records, active means well fitted curve in the direction sought with a large enough effect; inconclusive means small, poorly fitted or top-dose-only effect, or another doubt; inactive means no such curve, though single readings can be large; an effect the other way counts as inactive or inconclusive. Where a SMILES comes first, the peptide text is derived from it. The star is where a group is joined. Cbz = O=C(OCc1ccccc1)*; CH2Cl = ClC*

Experiments:
[1] = target: Glutathione peroxidase 1 (Homo sapiens) (UniProt P07203); experiment: Primary qHTS Assay for Inhibitors of Recombinant Selenoprotein Glutathione Peroxidase 1 (GPX1) (AID 1845191); further: nearly all actives have a fitted effect of over 65% in size
Glutathione peroxidase 1 (Homo sapiens), sequence (P07203 whole entry, looked up): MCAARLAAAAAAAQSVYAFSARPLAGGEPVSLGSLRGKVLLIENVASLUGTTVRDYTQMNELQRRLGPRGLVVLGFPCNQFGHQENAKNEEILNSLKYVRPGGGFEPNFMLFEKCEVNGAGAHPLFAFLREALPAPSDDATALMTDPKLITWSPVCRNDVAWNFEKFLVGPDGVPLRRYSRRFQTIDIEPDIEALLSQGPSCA
How it was run: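 NADPH consumption tracked by fluorescence at 340/450 nm between t=0 and t=15 min, room temperature. Final mix: 10 nM GPX1, 100 nM glutathione reductase, 1 mM GSH, 0.5 mM NADPH, 0.5 mM cumene hydroperoxide, 0.01% BSA; 30 min compound–enzyme preincubation.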

[2] = target: Phospholipid hydroperoxide glutathione peroxidase GPX4 (Homo sapiens) (UniProt P36969); experiment: Primary qHTS Assay for Inhibitors of Recombinant Selenoprotein Glutathione Peroxidase 4 (GPX4) (AID 1845192); further: nearly all actives have a fitted effect of over 65% in size; on activity change, negative = inhibition: series mostly up to about 50 µM
Phospholipid hydroperoxide glutathione peroxidase GPX4 (Homo sapiens), sequence (P36969 whole entry, looked up): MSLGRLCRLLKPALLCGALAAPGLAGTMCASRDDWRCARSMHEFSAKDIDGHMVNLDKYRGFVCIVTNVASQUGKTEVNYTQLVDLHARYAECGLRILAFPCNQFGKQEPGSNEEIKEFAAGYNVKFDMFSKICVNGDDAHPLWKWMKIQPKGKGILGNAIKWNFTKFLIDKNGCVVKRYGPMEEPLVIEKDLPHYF
How it was run: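 NADPH consumption followed by fluorescence at 340/450 nm, t=0 and after 15 min at room temperature. Reaction started with cumene hydroperoxide (0.5 mM final) after 30 min compound–GPX4 preincubation; final 200 nM GPX4, 100 nM GR, 1 mM GSH, 0.5 mM NADPH.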

[3] = target: Luciferin 4-monooxygenase (Photinus pyralis) (UniProt P08659); experiment: Primary firefly luciferase (FLuc) qHTS assay for identification of artifact compounds. (AID 1845220); further: nearly all actives have a fitted effect of over 60% in size; further: potency means the concentration at half of the fitted maximal effect; on activity change, negative = inhibition: series mostly up to about 54 µM
How it was run: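 Compounds sat 15 min at room temperature with 10 uM luciferin and 10 uM ATP (pH 7.6 Tris acetate). Firefly luciferase (10 nM final) was then added, and luminescence was read 5 min later. Data normalized to no-enzyme and DMSO controls were Hill-fitted.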

[4] = Primary fluorescence-based thiol-reactive (MSTI) qHTS assay for identification of artifact compounds. (AID 1845221); further: nearly all actives have a fitted effect of over 65% in size; further: potency means the concentration at half of the fitted maximal effect;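 on activity change, negative = thiol reactive: series mostly up to about 54 µM; thiol-reactive compounds lower the probe fluorescence signal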
How it was run: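 qHTS titration of compound; 4 uM MSTI, PBS pH 7.4, 2% DMSO; 1 h RT, dark; fluorescence 525/598 nm; normalized to Acetyl-MSTI and MSTI; 4-parameter Hill fit.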

[5] = test system: Nanoluciferase (engineered Oplophorus gracilirostris luciferase); experiment: Primary Nanoluciferase (NLuc) qHTS assay for identification of artifact compounds. (AID 1845222); further: series mostly up to about 54 µM
How it was run: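 Luminescence from secreted NLuc (filtered, 1:55-diluted S16 cell medium) read 5 min after Nano-Glo substrate; compounds preincubated 15 min, RT. Hill fits of inhibition normalized to DMSO and no-enzyme.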

[6] = Primary redox qHTS assay for identification of artifact compounds. (AID 1845223)
How it was run: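 Redox-cycling detection via DTT (250 uM final) oxidation coupled to Amplex Red (25 uM)/HRP (250 mU/mL) in HBSS. 15 min preincubation plus 30 min after DTT, room temperature. Ex/Em 525/598 nm; 4-parameter Hill fit against DMSO and 10 uM DA3003.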

Row | Compound | Potency [1] | Potency [2] | Potency [3] | Potency [4] | Potency [5] | Potency [6] | activity change, negative = inhibition [3] | activity change, negative = thiol reactive [4] | activity, negative = inhibition [5] | redox activity (% of DA3003) [6]
1 | Cc1noc(C)c1-c1cc(O)cc(C(O)c2ccccc2)c1 (stereo not drawn) | inactive | inactive | inactive | inactive | inactive | inactive |  |  |  | 
2 | C#CCOc1ccc2c(c1)c(-c1ccc(C(C)C)cc1)nc(=O)n2C(C)C | inactive | inactive | inactive | inactive | inactive | inactive |  |  |  | 
3 | CC(C)C[C@H](NC(=O)CNC(=O)OCc1ccccc1)C(=O)N[C@@H](Cc1ccccc1)C(=O)CCl (Cbz-Gly-Leu-Phe-CH2Cl) | inactive | inactive | inactive | inactive | inactive | inactive |  |  |  | 
4 | C/C=C(/C)C(=O)O[C@@H]1C[C@@H](OC(=O)CC(C)C)C2(C)C3C(=O)C=C(C)C2C3C1(C)C (stereo partly drawn) | inactive | inactive | inactive | inactive | inactive | inactive |  |  |  | 
5 | Fc1ccc(-c2nc(-c3c(F)cccc3F)[nH]c2-c2ccncc2)cc1 | inactive | inactive | inactive | inactive | inactive | inactive |  |  |  | 
6 | O=[N+]([O-])c1cn2c(n1)OC[C@@H](OCc1ccc(-c3ccc(OC(F)(F)F)cc3)nc1)C2 | inactive | inactive | inactive | inactive | inactive | inactive |  |  |  | 
7 | C[C@@H](N[C@H]1CCCC[C@@H]1NC(=O)c1ccc(Cl)cc1)c1cccc2ccccc12 | inactive | inactive | inactive | inactive | inactive | inactive |  |  |  | 
8 | C/C=C/C=C/C=C/C(=O)O[C@@H]1C=C(CO)C(O)(C(=O)OC)[C@@]2(C)CCCC(C)(C)C12 (stereo partly drawn) | inactive | inactive | inactive | inactive | inactive | inactive |  |  |  | 
9 | O=C(Nc1ccccc1Cl)c1cnc2ccc(C3CCNCC3)cn12 | inactive | inactive | inactive | inactive | inactive | inactive |  |  |  | 
10 | CC(=O)O[C@H]1C[C@@](O)(C(C)C)[C@@H]2[C@@H](OC(=O)c3ccc(O)cc3)CC(C)=CC[C@@]12C | inactive | inactive | inactive | inactive | inactive | inactive |  |  |  | 
11 | Cc1cc(C(=O)Cn2cc(C#N)ccc2=O)c(C)n1Cc1ccccc1 | inactive | inactive | inactive | inactive | inactive | inactive |  |  |  | 
12 | O=C(Nc1ccccc1)N1CCC(Cc2cnc3ccccc3c2)CC1 | inactive | inactive | inactive | inactive | inactive | inactive |  |  |  | 
13 | Oc1cccc(C2NC(=S)Nc3cccc(F)c32)c1 (stereo not drawn) | inactive | inactive | inactive | inactive | inactive | inactive |  |  |  | 
14 | Cc1ccc(NC(=O)c2ccc(CN3CCNCC3)cc2)cc1Nc1nccc(-c2cccnc2)n1 | inactive | inactive | 6.75 µM (active) | inactive | inactive | inactive |  |  |  | 
15 | CC(C)(C)[C@H](NC(=O)c1ccc(N)c(Cl)c1)C(=O)N1CCC[C@H]1C(=O)N[C@H](C#N)CC(=O)O | inactive | inactive | inactive | inactive | inactive | inactive |  |  |  | 
16 | COc1c(C(O)CC(C)C)ccc2c1C(=O)OCc1cc(C)cc(O)c1O2 (stereo not drawn) | inactive | inactive | inactive | inactive | inactive | inactive |  |  |  | 
17 | CC(C)Oc1ccc(-c2cnc3c(-c4ccnc5ccccc45)cnn3c2)cc1 | inactive | inactive | inactive | inactive | inactive | inactive |  |  |  | 
18 | COC1CC(=O)C23C(=O)NC(Cc4c[nH]c5ccccc45)C2C(C)C2(C)OC2C3/C=C/CC(C)CC1O (stereo not drawn) | inactive | inactive | inactive | inactive | inactive | inactive |  |  |  | 
19 | Nc1nc2c(c(N3CC[C@@H](N)C3)n1)CCCc1ccccc1-2 | inactive | inactive | inactive | inactive | inactive | inactive |  |  |  | 
20 | Cc1cccc(C#Cc2cc(F)cc(C#N)c2)n1 | inactive | inactive | inactive | inactive | inactive | inactive |  |  |  | 
21 | O=C(c1c(F)ccc(NS(=O)(=O)N2CC[C@@H](F)C2)c1F)c1c[nH]c2ncc(-c3cnc(C4CC4)nc3)cc12 | inactive | inactive | inactive | inactive | inactive | inactive |  |  |  | 
22 | COc1ccccc1N1CCN(CC(C(=O)NC(C)(C)C)c2ccccc2)CC1 (stereo not drawn) | inactive | inactive | inactive | inactive | inactive | inactive |  |  |  | 
23 | O=C(/C=C/c1ccccc1O)O[C@@H]1O[C@H](CO)[C@@H](O)[C@H](O)[C@H]1O | inactive | inactive | inactive | inactive | inactive | inactive |  |  |  | 
24 | C=C[C@@]12COC(=O)C(=C)[C@@H]1[C@@H](O)[C@H](C(=C)C(=O)OC)[C@@H](O)C2 | inactive | inactive | inactive | inactive | inactive | inactive |  |  |  | 
25 | COc1cc(O)cc(/C=C/c2cccc(O)c2)c1 | inactive | inactive | 10.7 µM (active) | 18.9 µM (active) | inactive | inactive |  |  |  | 
26 | CC(CCC1(O)OC2CC3C4CC=C5CC(O[C@@H]6O[C@H](CO)[C@@H](O[C@@H]7O[C@@H](C)[C@H](O)[C@@H](O)[C@H]7O)[C@H](O)[C@H]6O[C@@H]6O[C@@H](C)[C@H](O)[C@@H](O)[C@H]6O)CCC5(C)C4CCC3(C)C2C1C)CO[C@@H]1O[C@H](CO)[C@@H](O)[C@H](O)[C@H]1O (stereo partly drawn) | inactive | inactive |  |  |  |  | -3.06% [at 11.6 µM] | 218% [at 11.5 µM] | 2.85% [at 11.6 µM] | 12.7% [at 11.5 µM]
27 | N#CC(CCCN1CCC(O)(c2ccc(Cl)cc2)CC1)(c1ccccc1)c1ccccc1 | inactive | inactive | inactive | inactive | inactive | inactive |  |  |  | 
28 | CCCC1(CCC)CCC2(CCN(CCCN(CC)CC)C2)CC1 | inactive | inactive | inactive | inactive | inactive | inactive |  |  |  | 
